Screening data as filed in PubChem BioAssay.
This is a sample that favours compounds with a hit; in the whole collection about 4.1% have one here.
hcDAF12 agonist: activators of H. contortus DAF-12 nuclear receptor. HEK293 hcDAF-12 lit1-tk-luc reporter, luminescence; 0% DMSO, 100% Δ7-dafachronic acid. activation, % at 6.8 µM. hit rate 1.4% among 370,000. AID 652067;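 active = activation above the mean of all tested compounds plus 3 SD, cut at about 5.5% in these data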;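 note: 100% = response to 3 µM Δ7-dafachronic acid high control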
ssDAF-12 act: activates DAF-12 receptor from parasite S. stercoralis; hit rate 1% among 370,000; activation, % at 6.8 µM; HEK293 ssDAF-12/GRIP1 lit1-tk-luc reporter, luminescence; % of 3 µM dafachronic acid response;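 active = activation above the mean over all tested compounds plus 3 SD, cut at about 0.9% in these data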;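 note: 0% = DMSO-only wells and 100% = 3 µM delta7-dafachronic acid wells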
DAX1 inh-1: inhibitors of DAX1 repression of SF-1 activated StAR promoter; HEK293T StAR-luciferase reporter, SF-1/DAX-1 repression relief; inhibition, % at 6.8 µM; hit rate 1.1% among 370,000;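 active = inhibition above the mean over all tested compounds plus 3 SD, cut at about 3.6% in these data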;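 note: 0% = DAX-1 cells with DMSO and 100% = cells lacking DAX-1 with DMSO; higher inhibition means more luminescence from relief of DAX-1 repression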
DAX1 inh-2: NR0B1 (DAX1) inhibition. P51843. HEK293 Gal4-DAX1 luciferase reporter, luminescence. inhibition, % at 6.75 µM. hit rate 0.99% among 340,000;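 active = inhibition above the mean over all tested compounds plus 3 SD, cut at about 4.2% in these data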;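 note: 0% = DAX1-transfected cells with DMSO and 100% = empty-vector control cells with DMSO; inhibition shows as a rise in luminescence from relieved DAX1 repression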
Target sequence (P51843 207-470 limits assumed): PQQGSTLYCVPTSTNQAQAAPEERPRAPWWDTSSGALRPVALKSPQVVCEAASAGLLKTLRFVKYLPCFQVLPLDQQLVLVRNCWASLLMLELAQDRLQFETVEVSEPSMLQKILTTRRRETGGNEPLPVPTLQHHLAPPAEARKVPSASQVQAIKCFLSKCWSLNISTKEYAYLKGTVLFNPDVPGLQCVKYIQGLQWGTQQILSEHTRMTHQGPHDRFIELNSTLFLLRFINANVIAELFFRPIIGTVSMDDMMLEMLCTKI
hgDAF12 agonist: hgDAF-12 agonism, primary luciferase screen. hit rate 1.8% among 370,000. HEK293 GAL4-hgDAF12 UAS-luciferase reporter, agonist luminescence; normalized to butyrate control. AID 687014. activation, % at 6.8 µM;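 active = activation above a cutoff set at the mean of all screened compounds plus 3 SD, cut at about 10% in these data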;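 note: 0% = DMSO wells and 100% = sodium butyrate wells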
DAX1 conf: NR0B1 (human) inhibition, confirmation; shares compounds with DAX1 inh-1; HEK293T StAR-promoter luciferase reporter, SF-1/DAX-1 repression; inhibition, % at 6.8 µM; hit rate 87% among 2,400; AID 652134;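 active = inhibition above the average of every tested compound plus 3 SD, cut at about 3.8% in these data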;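 note: 0% = DAX-1 cells with DMSO and 100% = no DAX-1 control cells with DMSO; active compounds raise luminescence by relieving repression of the StAR reporter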
Target sequence (P51843 whole entry, looked up): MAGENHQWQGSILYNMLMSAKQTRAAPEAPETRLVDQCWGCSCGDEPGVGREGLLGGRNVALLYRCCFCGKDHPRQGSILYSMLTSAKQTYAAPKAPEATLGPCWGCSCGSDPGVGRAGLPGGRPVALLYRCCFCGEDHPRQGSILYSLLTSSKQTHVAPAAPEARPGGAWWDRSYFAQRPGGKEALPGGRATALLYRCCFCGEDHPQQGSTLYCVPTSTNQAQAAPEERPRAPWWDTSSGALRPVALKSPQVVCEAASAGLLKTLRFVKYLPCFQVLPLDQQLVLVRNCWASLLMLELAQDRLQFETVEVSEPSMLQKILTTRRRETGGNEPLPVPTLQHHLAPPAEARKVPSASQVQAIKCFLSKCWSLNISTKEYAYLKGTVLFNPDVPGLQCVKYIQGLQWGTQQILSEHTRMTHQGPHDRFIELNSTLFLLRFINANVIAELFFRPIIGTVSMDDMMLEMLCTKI
SF1 AF2mut Luc: nonselective inhibitor or artifact in SF-1 mutant DAX1 counter-screen; AID 652136; inhibition, % at 6.8 µM; hit rate 78% among 2,400; shares compounds with DAX1 inh-1; HEK293 StAR-luciferase, SF-1 AF2 mutant, luminescence;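 active = inhibition above the mean of all tested compounds plus 3 SD, cut at about 3% in these data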;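 note: 0% = DAX-1 transfected cells with DMSO and 100% = cells without DAX-1 with DMSO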
LXRb hcDAF ctr: activates human LXR-beta, counter-screen for hcDAF-12 agonists; shares compounds with hcDAF12 agonist; HEK293 Gal4-LXR tk-luc reporter, luminescence, 24 h; normalized: DMSO 0%, positive control 100%; activation, % at 6.8 µM; 3,400 tested, under 10 active; AID 743027;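 active = mean percent activation of the reporter above a cutoff set as the average over tested compounds plus their standard deviation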
hcDAF12 conf: hcDAF-12 agonism, confirmation assay; hit rate 61% among 3,400; shares compounds with hcDAF12 agonist; activation, % at 6.8 µM; HEK293 hcDAF-12 lit1-tk-luc reporter, luminescence; % of Δ7-dafachronic acid response;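 active = mean activation across triplicate tests above the threshold derived from the earlier primary screen, cut at about 5.5% in these data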;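 note: 0% = DMSO only wells and 100% = 3 µM Δ7-dafachronic acid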
* marks the source's active call; other numbers are inactive results; nt = not tested or not shown.

SMILES | hcDAF12 agonist | ssDAF-12 act | DAX1 inh-1 | DAX1 inh-2 | hgDAF12 agonist | DAX1 conf | SF1 AF2mut Luc | LXRb hcDAF ctr | hcDAF12 conf
CC(=O)c1cc(-c2cccc(Cl)c2O)c(=O)n2c1CCC2 | 0.0 | -0.7 | -0.3 | nt | 0.6 | nt | nt | nt | nt
O=C(NCCc1ccccc1)OCc1cn(-c2cccc(Cl)c2)nn1 | -2.9 | -0.2 | -0.3 | nt | 3.1 | nt | nt | nt | nt
COc1ccc2c(c1)Cc1sc(NC(=O)c3ccco3)nc1-2 | 4.5 | -0.3 | 2.3 | 2.3 | 6.9 | nt | nt | nt | nt
COc1cccc(C(=O)OCC(=O)NCCc2ccccc2)c1OC | -1.3 | -1.4 | 0.1 | -0.7 | -0.1 | nt | nt | nt | nt
O=[N+]([O-])c1cccc(OCCCN2CCC(C(O)(c3ccccc3)c3ccccc3)CC2)c1 | -1.4 | -1.7 | -0.5 | nt | 0.8 | nt | nt | nt | nt
COc1ccc2c(-c3cc4ccc(OCc5ccc(F)cc5)cc4oc3=O)cc(=O)oc2c1 | -0.2 | -1.6 | -0.1 | -0.7 | 0.8 | nt | nt | nt | nt
O=C(c1cnn2c(C(F)F)cc(-c3ccccc3)nc12)N1CCOCC1 | -0.6 | -1.5 | -0.5 | 0.6 | 0.4 | nt | nt | nt | nt
CCCCCCCCN1C(=O)[C@@H](CC(=O)NCc2cccc3ccccc23)C[C@@]2(C(=O)OC)C1=C[C@H](C(C)C)O[C@@H]2C1CC1 | -1.4 | -0.8 | 0.5 | nt | -1.3 | nt | nt | nt | nt
C/C(=N\NC(=O)c1ccccc1)C1C2C=CC(C2)C1(C)C (stereo unspecified) | 8.3* | 1.9* | 6.0* | 5.3* | 9.2 | 1.9 | 0.3 | 0.0 | 3.7
Cc1ccc(-c2nnc(Nc3ccccc3)o2)cc1 | 8.0* | -0.2 | 5.5* | -4.7 | 6.2 | 19.0* | 8.6* | 1.6 | 6.5*
CN(CCc1ccccn1)C(=O)c1ccc(Sc2ccccc2Cl)c([N+](=O)[O-])c1 | -3.8 | -1.4 | -1.1 | nt | -1.1 | nt | nt | nt | nt
Clc1ccc(OCc2cnc(Cl)s2)cc1 | -1.1 | -0.8 | 0.6 | 0.7 | 3.1 | nt | nt | nt | nt
O=C(Nc1cccs1)OC1CC2CC1[C@H]1CCCCN1C2 (stereo partly specified) | -0.9 | -0.1 | 0.3 | nt | -0.4 | nt | nt | nt | nt
c1ccc(Nc2nc(-c3cccs3)cs2)nc1 | 14.6* | 2.6* | 4.6* | 1.1 | 11.8* | 13.1* | 5.1* | 2.1 | 19.1*
Cc1ccc(-c2ccc(C(=O)NCc3ccccc3)o2)c2ccccc12 | -1.6 | -1.5 | -1.2 | 0.0 | -0.9 | nt | nt | nt | nt
COC(=O)[C@]12C[C@H](CC(=O)N3CCC(c4ccccc4)CC3)C(=O)N(Cc3ccccc3)C1=C[C@H](COCc1ccccc1)O[C@@H]2C | -3.3 | -1.3 | -0.1 | nt | 0.7 | nt | nt | nt | nt
COCC1CCN(C(=O)c2cc(COc3ccc(OC)c4ccccc34)on2)C1 (stereo unspecified) | 8.1* | 0.8 | 5.6* | 2.1 | 10.7* | 5.4* | 5.1* | 0.7 | 7.7*
CC1CCC(NC(=O)C(=O)Nc2ccc3c(c2)OCO3)CC1 (stereo unspecified) | 7.0* | 0.2 | 7.8* | 1.6 | 4.9 | 8.9* | 8.8* | 1.1 | 5.7*
COCCNc1ncnc2c1cnn2-c1ccc(Cl)cc1 | 6.9* | -0.1 | 4.9* | 1.9 | 11.6* | 11.0* | 6.4* | 1.6 | 4.9
N/C(=N\OC(=O)c1ccc(Br)o1)c1ccccn1 | 8.3* | 0.7 | 9.4* | 1.1 | 10.3 | 14.6* | 6.2* | 0.8 | 2.6
COc1cccc(NC(=O)N2CCCCCC2)c1 | 7.7* | -0.6 | 4.6* | 0.9 | 5.2 | 5.7* | 4.0* | 0.0 | 1.4
COC(=O)c1cc2c(c3c4cc(F)ccc4n(S(=O)(=O)c4ccccc4)c13)C(=O)N(Cc1ccco1)C2 | 0.8 | -0.7 | -2.1 | nt | -1.7 | nt | nt | nt | nt
COc1ccccc1N1CCN(C(=O)c2cc3ccccc3[nH]2)CC1 | -0.1 | -0.9 | 1.8 | -1.8 | -1.2 | nt | nt | nt | nt
Cn1cc(C2(c3c[nH]c4ccccc34)CCN(C(=O)OC(C)(C)C)CC2)c2ccccc21 | 3.8 | 0.1 | -1.7 | nt | 2.8 | nt | nt | nt | nt
O=C(CCc1nnc(Cc2c[nH]c3ccccc23)o1)NC1CCCC1 | 4.1 | 0.4 | -0.4 | -0.3 | 0.9 | nt | nt | nt | nt
SMILES | hcDAF12 agonist | ssDAF-12 act | DAX1 inh-1 | DAX1 inh-2 | hgDAF12 agonist | DAX1 conf | SF1 AF2mut Luc | LXRb hcDAF ctr | hcDAF12 conf
c1ccc(Nc2nnc(-c3ccc4c(c3)OCO4)o2)cc1 | 7.7* | 1.2* | 5.1* | nt | 9.3 | 6.6* | 0.7 | 0.8 | 2.7
Fc1cccc(F)c1/C=C/c1ccc2ccccc2n1 | 23.0* | 2.7* | 5.7* | -1.0 | 20.1* | 15.8* | 8.4* | 2.4 | 22.9*
O=C(C1CCC1)N1CCc2cc(S(=O)(=O)N3CCCC3)ccc21 | -0.4 | -1.7 | -0.8 | nt | -3.7 | nt | nt | nt | nt
Clc1ccccc1NN=Cc1ccccn1 | 12.9* | 1.0* | 8.0* | 2.1 | 18.8* | 7.6* | 4.7* | 0.7 | 9.6*
CC1CCN(C(=O)c2cc3c(ccc4ccccc43)o2)CC1 | 9.1* | 0.5 | 19.0* | -0.7 | 12.0* | 10.3* | 4.3* | 1.9 | 6.5*
N/C(=N\OC(=O)c1cccc(F)c1)c1ccccn1 | 8.2* | 0.4 | 10.6* | -1.1 | 8.6 | 11.5* | 5.2* | 1.0 | 4.9
Cc1cccc(/C=N/Nc2nncc3ccccc23)c1 | 12.5* | 0.7 | 14.3* | 0.5 | 17.9* | 12.0* | 4.9* | 2.0 | 11.6*
Clc1cnc(N/N=C/c2ccco2)c(Cl)c1 | 7.9* | 0.3 | 4.8* | 1.0 | 11.1* | 14.5* | 8.8* | 1.3 | 8.0*
COc1cccc(N2CCN(C(=O)c3ccc(CSc4nc5ccncc5[nH]4)cc3)CC2)c1 | -3.8 | -1.4 | -2.8 | -2.9 | -4.7 | nt | nt | nt | nt
Cc1cc(OCC(=O)N(C)Cc2ccccc2)ccc1Br | -0.8 | -0.4 | -0.8 | 0.6 | 5.2 | nt | nt | nt | nt
C=CCN1C(=O)[C@@H](CC(=O)NCc2cccc3ccccc23)[C@]2(C(=O)OC)CCCCC=C12 | -0.3 | -1.6 | 0.1 | nt | -5.5 | nt | nt | nt | nt
Cc1cccc(-c2nnc(-c3cccc4ccccc34)o2)c1 | 7.0* | 1.2* | 5.4* | 6.4* | 11.1* | 10.0* | 8.5* | 1.6 | 8.7*
COC(=O)c1cc(-c2cccc3ccccc23)c(=O)n2c1CCC2 | -1.3 | -0.5 | -1.0 | nt | -0.1 | nt | nt | nt | nt
O=C(c1c(Cl)nc2sccn12)N(C(=O)c1c(Cl)nc2sccn12)c1ccc(Cl)cn1 | 7.9* | 1.2* | 5.4* | 1.9 | 8.5 | 10.9* | 3.0* | 1.2 | 11.0*
CCOc1ccccc1CNCCO | 0.4 | -1.2 | 0.1 | 0.9 | -1.5 | nt | nt | nt | nt
